Calls of active or inactive are those of the source.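 Rule for the calls: active = significant body weight gain in treated spinal muscular atrophy model mice compared with vehicle-treated controls; inactive = no significant body weight gain.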

This experiment is described as follows: Extended Characterization of SMN2 Inhibitors: Body Weight Studies. Conditions: SMNdelta7 SMA mice, 50 mg/kg ip. An excerpt: Spinal muscular atrophy (SMA) is caused by insufficient levels of the survival motor neuron protein SMN. The SMN locus on chromosome 5q13 contains two inverted copies of SMN called SMN1 and SMN2 which are 99% identical at the amino acid level. SMN1 is a fully functional protein and SMN2 skips exon 7 90% of the time. Skipping of exon 7 produces non-functional protein product. 10% of the SMN2 protein includes exon 7 and is fully functional. In the SMA disease state, mutations in the SMN1 locus are the cause of the disease state. Because only 10% of SMN2 is of the fully functional form, it is not sufficient to overcome the deficiency produced by the loss of the SMN1 product. A therapy that either increase the amount of SMN2 product made or to increase the inclusion of exon 7 has been proposed for the treatment of SMA. We have previously filed a probe report and have now done further SAR and further characterized the resulting compounds in mice studies. Here we tested the new compound to see if there was an improval in body weight when administered to SMNdelta7 SMA mice. NIH Chemical Genomics Center [NCGC] NIH Molecular Libraries Probe Production centers Network [MLPCN] MLPCN Grant: R03 MH084179 Assay Submitter (PI): Elliot Androphy […]
For `O=C(O)C1CCN(c2ncc(-c3ccc4c(c3)OCCCO4)s2)CC1`, the outcome is “active; yes”.
